From PubChem BioAssay (NCATS) come the findings set out here.

Inconclusive results are not listed. A number with no mark means an inactive call. Active and inactive are the calls of the source. Calls follow the shape of the dose curve; as a rule, active = well fitted inhibition curve with a large enough effect; inconclusive = small, poorly fitted or top-dose-only effect; inactive = flat fitted curve, though single readings scatter.

Assay [1] is described as follows: qHTS profiling for inhibitors of Plasmodium falciparum proliferation (AID 504749).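 As to activity, negative = inhibition: 0% = DMSO vehicle and full inhibition = artemisinin control.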 As to all read-outs here: nearly all actives have a fitted effect of over 60% in size. To be noted: P. falciparum in erythrocytes, SYBR Green DNA, 72 h; for activity, negative = inhibition: at 28.7 µM (top of the series). The gist of the method: (§1)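 P. falciparum-infected erythrocytes (0.3% parasitemia, 2.5% hematocrit) incubated with compound 72 h at 37 C, 5% CO2. Parasite DNA detected by SYBR Green after lysis, overnight at room temperature; normalised to 0.29 uM artemisinin and DMSO.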
(Quantitative high-throughput screening tests each substance at several concentrations.)

For assay [2], the system named is 3D7. The assay is described as above. To be noted: P. falciparum in erythrocytes, SYBR Green DNA, 72 h; series mostly up to 28.7 µM. The procedure, abridged:
as §1

The test system of assay [3] is 7G8. Described as above. Conditions: P. falciparum in erythrocytes, SYBR Green DNA, 72 h; series mostly up to 28.7 µM. The gist of the method:
as §1

Assay [4] has as its system AA1029. The description is as above. To be noted: P. falciparum in erythrocytes, SYBR Green DNA, 72 h; series mostly up to 28.7 µM. The gist of the method:
as §1

Assay [5] relates to AS120. Described as above. To be noted: P. falciparum in erythrocytes, SYBR Green DNA, 72 h; series mostly up to 28.7 µM. The gist of the method: as §1
The test system of assay [6] is ATS189. The description is as above. Conditions: P. falciparum in erythrocytes, SYBR Green DNA, 72 h; series mostly up to 28.7 µM. The gist of the method:
as §1
Potency is read from the fitted curve at half-maximal effect.

With `CCCC(=O)O`, the values for the activity, negative = inhibition in assay [1] (parasite line A) and in assay [1] (parasite line B) were 7.39% and 16.4%, respectively. Further, the Potency result in assay [2], in assay [3], in assay [4], in assay [5] and in assay [6] was “inactive” in each case.

Turning to `CC1CCCCN1CCCOC(=O)c1ccccc1` (stereo not given), the values for the activity, negative = inhibition in assay [1] (parasite line A) and in assay [1] (parasite line B) were 3.84% and 9.27%, respectively. Also, the Potency result in assay [2], in assay [3], in assay [4], in assay [5] and in assay [6] was “inactive” throughout.

Consider `O=C(O)C1=C(CSc2nnnn2CS(=O)(=O)O)CS[C@@H]2[C@H](NC(=O)[C@H](O)c3ccccc3)C(=O)N12`, for which the figures for the activity, negative = inhibition in assay [1] (parasite line A) and in assay [1] (parasite line B) were -7.54% and 1.69%, respectively. For the same compound, the Potency entry in assay [2], in assay [3], in assay [4], in assay [5] and in assay [6] was “inactive” in each case.

Take `Cc1cc(C(=O)NCCc2ccc(S(=O)(=O)NC(=O)NN3CCCCCC3)cc2)no1`: the activity, negative = inhibition was 7.09% in assay [1] (parasite line A) and 6.94% in assay [1] (parasite line B). The Potency entry in assay [2], in assay [3], in assay [4], in assay [5] and in assay [6] was “inactive” in each case.

On to `CCC(Cc1c(I)cc(I)c(O)c1I)C(=O)O` (stereo not given), for which the activity, negative = inhibition is 0.0242% in assay [1] (parasite line A) and -1.87% in assay [1] (parasite line B). For the same compound, the Potency entry in assay [2], in assay [3], in assay [4], in assay [5] and in assay [6] was “inactive” throughout.

`CCOc1ccc(NC(=S)Nc2ccc(OCC)cc2)cc1`: the activity, negative = inhibition in assay [1] (parasite line A) is 1.76%; in assay [1] (parasite line B), -2.23%. Moreover, the Potency entry in assay [2], in assay [3], in assay [4], in assay [5] and in assay [6] was “inactive” throughout.

As for `COc1ccc(/C=C/C(=O)OCCC(C)C)cc1`, the results for the activity, negative = inhibition in assay [1] (parasite line A) and in assay [1] (parasite line B) were 6.28% and 14.5%, respectively. Also, the Potency result in assay [2], in assay [3], in assay [4], in assay [5] and in assay [6] was “inactive” each time.

Take `CCN(CC)CCCC(C)Nc1cc(/C=C/c2ccccc2Cl)nc2cc(Cl)ccc12` (stereo not given): the Potency in assay [1] (parasite line A) is 1.78 µM (active); in assay [1] (parasite line B), 2 µM (active); in assay [2] it was 1.41 µM (active); in assay [3] it was 0.794 µM (active); in assay [4] it was 2.24 µM (active); in assay [5] it was 2 µM (active). Moreover, in assay [6], the Potency is 3.55 µM (active).

Turning to `CN(CCO)CC(O)Cn1cnc2c1c(=O)n(C)c(=O)n2C` (stereo not given) (tested in a mixture with another compound), the results for the activity, negative = inhibition in assay [1] (parasite line A) and in assay [1] (parasite line B) were 12.7% and 12.8%, respectively. Also, the Potency entry in assay [2], in assay [3], in assay [4], in assay [5] and in assay [6] was “inactive” in each case.

Turning to `O=P(O)(O)OP(=O)(O)OP(=O)(O)O`, the activity, negative = inhibition in assay [1] (parasite line A) was -4.84%; in assay [1] (parasite line B), 8.54%. In addition, the Potency result in assay [2], in assay [3], in assay [4], in assay [5] and in assay [6] was “inactive” in each case.

`Cc1ccccn1`: the activity, negative = inhibition in assay [1] (parasite line A) is 14.6%; in assay [1] (parasite line B), 15%. For the same compound, the Potency result in assay [2], in assay [3], in assay [4], in assay [5] and in assay [6] was “inactive” in each case.

In the case of `C[C@H](N)C(=O)N[C@@H](C)P(=O)(O)O`, the activity, negative = inhibition in assay [1] (parasite line A) is 12.4%; in assay [1] (parasite line B) it was 10.4%. In addition, the Potency entry in assay [2], in assay [3], in assay [4], in assay [5] and in assay [6] was “inactive” each time.

Regarding `CCCCCCCCCCCCCCCCCCCCCC(=O)Nc1ccn([C@@H]2O[C@H](CO)[C@@H](O)[C@@H]2O)c(=O)n1`, the activity, negative = inhibition in assay [1] (parasite line A) is 4.02%; in assay [1] (parasite line B), 6.88%. Moreover, the Potency entry in assay [2], in assay [3], in assay [4], in assay [5] and in assay [6] was “inactive” each time.

In the case of `CC(C)CCC[C@@H](C)[C@H]1CC[C@H]2[C@@H]3CC[C@@H]4C[C@H](O)CC[C@]4(C)[C@H]3CC[C@]12C`, the figures for the activity, negative = inhibition in assay [1] (parasite line A) and in assay [1] (parasite line B) were -5.47% and 5.75%, respectively. The Potency entry in assay [2], in assay [3], in assay [4], in assay [5] and in assay [6] was “inactive” throughout.

For `Cc1nc(NS(=O)(=O)c2ccc(N)cc2)nc(C)c1Br`, the activity, negative = inhibition in assay [1] (parasite line A) was 7.52%; in assay [1] (parasite line B), -0.222%. Further, the Potency entry in assay [2], in assay [3], in assay [4], in assay [5] and in assay [6] was “inactive” each time.

As to `CCCCC`, the activity, negative = inhibition in assay [1] (parasite line A) was 7.05%; in assay [1] (parasite line B), 20.9%. Also, the Potency entry in assay [2], in assay [3], in assay [4], in assay [5] and in assay [6] was “inactive” in each case.

For `CN1c2c(nc(N)[nH]c2=O)NCC1CNc1ccc(C(=O)NC(CCC(=O)O)C(=O)O)cc1` (stereo not given), the activity, negative = inhibition in assay [1] (parasite line A) was 2.92%; in assay [1] (parasite line B), -8.81%. Also, the Potency entry in assay [2], in assay [3], in assay [4], in assay [5] and in assay [6] was “inactive” each time.

Turning to `FC(F)(F)C(F)(F)C(F)(F)C(F)(F)C(F)(F)C(F)(F)F`, the activity, negative = inhibition is 2.24% in assay [1] (parasite line A) and 2.03% in assay [1] (parasite line B). Moreover, the Potency entry in assay [2], in assay [3], in assay [4], in assay [5] and in assay [6] was “inactive” throughout.

Consider `CCN(CC)CCOC(=O)c1cccnc1`, for which the activity, negative = inhibition in assay [1] (parasite line A) was -11.6%; in assay [1] (parasite line B), -3.84%. Besides, the Potency result in assay [2], in assay [3], in assay [4], in assay [5] and in assay [6] was “inactive” throughout.

For the compound `[O]=[Bi][O]C(=O)[O][Bi]=[O]`, the activity, negative = inhibition in assay [1] (parasite line A) was 3.84%; in assay [1] (parasite line B), -1.66%. Further, the Potency entry in assay [2], in assay [4], in assay [5] and in assay [6] was “inactive” each time. In assay [3], the Potency is 10 µM (active).

Consider `CC1CC(O)CC(C)(C)C1` (stereo not given), for which the activity, negative = inhibition in assay [1] (parasite line A) is -1.2%; in assay [1] (parasite line B), 7.51%. Also, the Potency entry in assay [2], in assay [3], in assay [4], in assay [5] and in assay [6] was “inactive” in each case.

For the compound `O=S(=O)(O)CC(S)CS` (stereo not given), the activity, negative = inhibition in assay [1] (parasite line A) is 14.3%; in assay [1] (parasite line B) it was -2.53%. Besides, the Potency result in assay [2], in assay [3], in assay [4], in assay [5] and in assay [6] was “inactive” in each case.

In the case of `O=C(NNCNNC(=O)c1ccncc1)c1ccncc1`, the activity, negative = inhibition in assay [1] (parasite line A) is 1.43%; in assay [1] (parasite line B), 9.6%. Besides, the Potency result in assay [2], in assay [3], in assay [4], in assay [5] and in assay [6] was “inactive” each time.

Regarding `O=C(O)c1ccc(OCCn2ccnc2)cc1`, the activity, negative = inhibition in assay [1] (parasite line A) is 13.9%; in assay [1] (parasite line B) it was 6.25%. Also, the Potency entry in assay [2], in assay [3], in assay [4], in assay [5] and in assay [6] was “inactive” in each case.

`C=Cc1ccc(S(=O)(=O)O)cc1`: the figures for the activity, negative = inhibition in assay [1] (parasite line A) and in assay [1] (parasite line B) were 12.2% and -6.31%, respectively. The Potency entry in assay [2], in assay [3], in assay [4], in assay [5] and in assay [6] was “inactive” throughout.
